Bioassay records: PubChem BioAssay, National Center for Advancing Translational Sciences (NCATS)
CCT modulator: High-Throughput Screening for Modulators of Cytosolic Chaperonin Activity; purified chaperonin ATPase assay, HTRF ADP detection, 30 min; activity change, % (concentration not given with the values), hits read low; 360,000 compounds, 0.3% hits; in the data active = activity change below about -30%
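Enzyme 40 or 20 nM (batch-dependent) in Tris pH 7.4/KCl/MgCl2/DTT; cpd 76 uM single point; ATP 10 uM; 30 min 37 °C; Transcreener ADP HTRF detection, 30 min RT; ratio 665/615.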
VDR inhibitor: Inhibitors of the vitamin D receptor (VDR): qHTS | VDR-SRC2-3 peptide fluorescence polarization, 2 h | Potency, µM, inactives show max response, negative = inhibition, actives largely listed as inhibitors | 400,000 compounds, 0.93% hits; note: potency is the fitted concentration of half-maximal effect
Target sequence (P11473 whole entry, looked up): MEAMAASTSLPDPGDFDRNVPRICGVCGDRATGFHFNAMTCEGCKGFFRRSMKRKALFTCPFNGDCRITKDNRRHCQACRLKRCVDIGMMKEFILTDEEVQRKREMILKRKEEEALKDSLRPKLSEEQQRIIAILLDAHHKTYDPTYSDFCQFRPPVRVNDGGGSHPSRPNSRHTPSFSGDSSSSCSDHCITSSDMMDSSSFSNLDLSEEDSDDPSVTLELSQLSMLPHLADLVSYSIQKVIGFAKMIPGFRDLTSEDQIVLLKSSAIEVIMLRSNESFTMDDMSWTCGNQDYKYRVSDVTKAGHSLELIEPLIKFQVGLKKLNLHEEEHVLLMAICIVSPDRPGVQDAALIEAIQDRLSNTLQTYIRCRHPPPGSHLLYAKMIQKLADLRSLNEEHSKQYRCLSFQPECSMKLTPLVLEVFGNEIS
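VDR–SRC2-3 interaction, FP format. Cmpds 23 nl via pintool, brief spin, 2 h ambient incubation.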
Sfp PPTase inh: qHTS Assay for Inhibitors of Bacillus subtilis Sfp phosphopantetheinyl transferase (PPTase); 4'-phosphopantetheinyl transferase ffp (Bacillus subtilis), Q9F4F7; 310,000 compounds, 3.5% hits; Potency, µM, inactives show largest response in the series, negative = inhibition, usual class: inhibitors; Biochemical Sfp PPTase activity, qHTS;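 note: the enzyme is Sfp with the accession as filed and its product quenches rhodamine fluorescence; potency is the fitted concentration of half-maximal effect; 0% = enzyme reaction without inhibitor and -100% = no enzyme wells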
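Reaction rates are the 30-min fluorescence difference (ex 525, em 598 nm) in wells containing 15 nM Sfp, 5 uM rhodamine-CoA and 12.5 uM BHQ-2-YbbR at pH 7.6 with 10 mM MgCl2.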
G9a inh: qHTS Assay for Inhibitors of Histone Lysine Methyltransferase G9a | G9a H3K9 monomethylation, AlphaScreen, 2 h | Potency, µM (highest dose often 102 µM), for the others: top-dose activity, negative = inhibition, most hits filed as inhibitors | 350,000 compounds, 8.8% hits | AID 504332, 2011; note: potency is the fitted concentration of half-maximal effect; nearly all actives have a fitted effect of over 75% in size
Target sequence (Q96KQ7 913-1193 limits assumed): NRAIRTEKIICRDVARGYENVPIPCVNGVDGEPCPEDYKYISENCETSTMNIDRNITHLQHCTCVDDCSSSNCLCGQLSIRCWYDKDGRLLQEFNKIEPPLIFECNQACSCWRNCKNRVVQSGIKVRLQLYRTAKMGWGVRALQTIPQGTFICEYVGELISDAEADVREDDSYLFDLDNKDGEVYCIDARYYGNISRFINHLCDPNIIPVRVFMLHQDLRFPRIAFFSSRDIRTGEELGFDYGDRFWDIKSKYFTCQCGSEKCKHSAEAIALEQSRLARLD
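Compounds were preincubated with 20 nM G9a for 15 min, after which biotinylated H3K9 peptide (500 nM) and SAM (20 uM) started a 2 h room-temperature reaction. Monomethylated product was quantified by antibody-based AlphaScreen chemiluminescence.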
MmCpn inh: Inhibitors of TCP-1 ring complex (TRiC) of Methanococcus maripaludis (MmCpn): qHTS; Chaperonin Mm-Cpn (Methanococcus maripaludis); purified Mm-Cpn ATPase, ADP Transcreener TR-FRET; Potency, µM (series often up to 76.9 µM), without a hit: at the top dose activity, negative = inhibition, actives largely listed as inhibitors; 330,000 compounds, 0.031% hits; note: potency is the fitted concentration of half-maximal effect; nearly all actives have a fitted effect of over 80% in size
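Inhibition of chaperonin ATP hydrolysis is measured as reduced ADP production, detected by competitive TR-FRET in which signal falls with ADP. Final enzyme 25 nM and ATP 10 uM, reacted 30 min at 37°C.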
PLK1 PBD inh: qHTS for Inhibitors of PLK1-PDB (polo-like kinase 1 - polo-box domain): Primary Screen. Plk1 PBD binding of FITC phosphopeptide, fluorescence polarization. Potency, µM, without a hit: max response, negative = inhibition, usual class: inhibitors. 360,000 compounds, 2.8% hits. AID 720504, 2013; note: potency is the fitted concentration of half-maximal effect; series mostly up to about 57 µM; nearly all actives have a fitted effect of over 65% in size
The depositor's hits bear a star; ? = inconclusive; . = no result given; [ ] = another dose, or the depositor's remark. In the library only some 10% were active in any assay of this set; here they are far more common. Unless noted, calls come from the whole dose curve; as a rule, active = well fitted curve in the direction sought with a large enough effect; inconclusive = small, poorly fitted or top-dose-only effect, or another doubt; inactive = no such curve, though single readings can be large; an effect the other way counts as inactive or inconclusive. Unless noted, % is set by controls: 0 for no effect and ±100 for the full control effect.

SMILES	CCT modulator	VDR inhibitor	Sfp PPTase inh	G9a inh	MmCpn inh	PLK1 PBD inh
O=C(Nc1ccccc1SC(=O)c1ccccc1)c1ccccc1	2	.	.	.	.	4.2µM*
COc1ccc(-c2noc(CN3CCCC(OCc4ccccn4)C3)n2)cc1 (stereo unspecified)	-1	-9%	5%	50µM*	0%	-6%
CC1(C)CC(=O)C(=Cc2cn(CCC#N)nc2-c2ccc(F)cc2)C(=O)C1	1	?	56µM*	10µM*	0%	3.4µM*
O=C(c1ccc2c(=O)n(Cc3ccc(Cl)cc3)c(=S)[nH]c2c1)N1CCCC1	-3	-3%	11%	31%[59 µM]	0%	-6%
CCOCCn1c(SC)nc2c1c(=O)[nH]c(=O)n2C	-1	-17%	18µM*	?	-4%	24µM*
CCOc1cc(/C=N/NC(=O)COc2ccc(C)cc2)ccc1OC(=O)c1cccs1	-7	6%	12%	-9%	-1%	-3%
O=C(OCCN1C(=O)c2cccc3c(N4CCOCC4)ccc(c23)C1=O)c1cccc(Cl)c1	2	9%	5%	327%[59 µM]	-3%	21µM*
Cc1cccc(-c2nc(SCC(=O)NCc3ccco3)c3c(=O)n(C)c(=O)n(C)c3n2)c1	.	17%	.	-34%[59 µM]	.	.
O=C(CSc1n[nH]c(-c2ccccc2)n1)NCCc1ccccc1	.	4%	.	8%[59 µM]	.	.
COc1ccc(-c2nn(-c3ccccc3)cc2/C=C2/SC(=S)N(Cc3ccco3)C2=O)c(C)c1	-2	-19%	-8%	-46%	0%	3%
COC(=O)c1c(C)c2c(C)cc3ccccn3c-2c1C(=O)OC	-3	3%	-6%	?	0%	-11%
COC(=O)Cn1nc(C)c2c(C)n(-c3ccccc3)nc2c1=O	.	4%	.	-5%[59 µM]	.	.
Cc1cc(Cl)c(OCCOCCN2CCCCC2)c(Br)c1	-2	-11%	63µM*	7.1µM*	-1%	-11%
COC(=O)/C(=N\Nc1ccc(Cl)cc1)Sc1nnc(-c2ccc(OC)cc2)n1C	-1	-12%	-9%	3.2µM*	-1%	-11%
O=S(=O)(O)CCCS(=O)(=O)O	.	-2%	16%	-43%[12.7 µM]	.	.
COc1cccc(N2CCN(c3ccc(N4C(=O)CCC4=O)cc3[N+](=O)[O-])CC2)c1	-1	0%	-2%	50µM*	2%	0%
COC(=O)c1ccc2nc(-c3ccco3)c(Cc3cccc(Cl)c3)n2c1	-1	.	.	.	.	-29%
O=C(CC12CC3CC(CC(C3)C1)C2)NCc1ccc(F)cc1	-7	-26%	8%	21%	0%	30µM*
Cc1nnc(SCc2cc(=O)oc3ccc4ccccc4c23)n1Cc1ccccc1	-3	-13%	-3%	35µM*	-2%	-14%
Cc1c(Cl)cccc1NC(=O)Cn1cccc1	-3	5%	1%	?	-1%	-8%
COc1cc(OC)cc(C(=O)n2cnnc2N)c1	0	-13%	11%	45µM*	1%	-13%
Cc1ccc(NC(=O)Cn2c(=O)oc3cc(S(=O)(=O)NCc4ccccc4)ccc32)cc1	.	-7%	.	7%[59 µM]	.	.
COc1cc(NC(=O)c2cc3cc4ccc(OC)c(Cl)c4nc3s2)cc(OC)c1	.	4%	.	0%[59 µM]	.	.
CN(C)S(=O)(=O)c1cccc(NC(=O)CNCC2CCCCC2)c1	0	0%	?	14µM*	-5%	-4%
O=c1c2ccccc2cnn1Cc1n[nH]c(=S)n1-c1ccc(F)c(Cl)c1	-1	-3%	6%	3.2µM*	0%	-6%
SMILES	CCT modulator	VDR inhibitor	Sfp PPTase inh	G9a inh	MmCpn inh	PLK1 PBD inh
CC(C)(C)C(=O)CN1CCN(C2c3ccccc3-c3ccccc32)CC1	0	-2%	-10%	50µM*	-1%	0%
CCc1cccc2sc(N3CCN(C(=O)C4CC4)CC3)nc12	.	17%	.	4%[59 µM]	.	.
CCc1cccc(NC(=O)Nc2cccs2)c1	3	-3%	32µM*	13µM*	-1%	-20%
O=C(N/N=C/c1ccncc1)c1cccc(NC(=O)c2ccc(Cl)cc2)c1	-36*	11%	-19%	16µM*	3%	-6%
COc1cccc(C(=O)/C=C/Nc2cccc(O)c2)c1	-3	16%	-7%	14µM*	2%	-6%
CN1C(=O)c2ccccc2Sc2ccc(NC(=O)COc3ccc(F)cc3)cc21	.	9%	.	5%[59 µM]	.	.
Cc1ccc(C(=O)c2c3ccc(N)cc3nn2CCC(N)=O)cc1	0	?	-17%	45µM*	-1%	-25%
Cc1cc(C(=O)NNC(=S)NC(=O)/C=C/c2ccccc2Cl)n[nH]1	0	14%	7%	28µM*	1%	?
Cc1ccc(C)c(N2CCN(C(=O)CCCCCn3c(=O)[nH]c4ccccc4c3=O)CC2)c1	.	-4%	.	-1%[59 µM]	.	.
CCOC(=O)C(Cc1ccccc1)C(=O)c1ccco1 (stereo unspecified)	-2	3%	.	7%[12.7 µM]	-10%	-2%
Cc1nc2ccccc2n1CC(=O)c1ccc(O)c(O)c1	1	8%	.	-14%[2.33 µM]	-3%	-6%
CSc1nc2c(c(=O)[nH]c(=O)n2C)n1Cc1ccccc1	-1	-9%	9%	-5%	2%	-2%
CCOc1ccccc1-c1nc(Cn2c(=O)cc(C)c3c(C)nn(-c4ccccc4)c32)c(C)o1	.	7%	.	4%[59 µM]	.	.
O=C(NCCn1c(C(F)(F)F)nc2cc(C(F)(F)F)ccc21)[C@H]1CCCN1c1nc(CN2CCCCC2)cs1	-3	-9%	-4%	71µM*	-6%	-8%
O=C(CCN1CCOCC1)c1ccc(N2CCCCC2)cc1	1	?	.	1%[0.501 µM]	-1%	-17%
Oc1ccc(N2CCN(Cc3cc4c(cc3Br)OCCO4)CC2)cc1	-3	-16%	50µM*	1.8µM*	1%	-15%
N#Cc1cccc(NC(=O)C2CCN(c3ncccn3)CC2)c1	.	1%	.	8%[59 µM]	.	.
